D3 antag – qHTS of D3 Dopamine Receptor Antagonist: qHTS | D3R cells, DiscoveRx beta-arrestin luminescence, antagonist mode; stronger effect = lower value | D(3) dopamine receptor (Homo sapiens), P35462 | max response, negative = inhibition, % | actives 2.5% (n = 360,000) | AID 652054, 2013; in the data active = max response below about -50%; inconclusive = no clear call, values can overlap the other calls; also: % is scaled to controls: 0 for no effect and ±100 for the full control effect
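Cells expressing the human receptor were seeded at 1500 cells/well, incubated overnight at 37 degrees C in 5% CO2, then exposed to library compounds with dopamine controls for 90 minutes at 37 degrees C before luminescent detection.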
D1 agonist – Allosteric Agonists of the Human D1 Dopamine Receptor: qHTS; actives 1% (n = 360,000); AID 504660, 2011; activation, % at 2 µM; HEK293 T-REx D1 cells, calcium flux, agonist mode; D(1A) dopamine receptor (Homo sapiens), P21728; in the data active = activation above about 30%; also: 0% is about no effect
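Agonism was scored from calcium flux recorded over 180 s (1 read/s) after pintool compound addition, following a 10-cycle baseline. Cells were inducible force-coupled HEK293 TREx D1, plated overnight at 30 C and loaded with no-wash calcium dye.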
D1 PAM – Potentiators of Human D1 Dopamine Receptor: qHTS | D(1A) dopamine receptor (Homo sapiens), P21728 | HEK293 TREx D1 cells, calcium flux, dopamine EC20 potentiation | potentiation, % at 10 µM | actives 0.036% (n = 360,000) | AID 504651, 2011; in the data active = potentiation above about 30%; also: 0% is about no effect
D1 antag – Antagonist of Human D 1 Dopamine Receptor: qHTS | D(1A) dopamine receptor (Homo sapiens), P21728 | HEK293 TREx D1 cells, calcium flux, dopamine EC80; stronger effect = lower value | activity change, negative = inhibition, % at 10 µM | actives 3.2% (n = 360,000); in the data active = activity change below about -30%; also: % is scaled to controls: 0 for no effect and ±100 for the full control effect
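Allosteric or orthosteric antagonism assessed as attenuation of the calcium response to EC80 dopamine, added 180 s after compound, in induced HEK293 Trex D1 cells loaded with no-wash calcium dye.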
ERG-DNA inh – qHTS for Small Molecule Inhibitors of the ERG Ets/DNA interaction | fluorescence polarization, His-ERG Ets domain / labelled DNA | actives 0.028% (n = 370,000) | Potency, µM (doses to about 76.9 µM), for inactives: top-dose FP activity, negative = inhibition, most hits filed as inhibitors | AID 624246, 2012 | Transcriptional regulator ERG (Homo sapiens), P11308; active = well fitted inhibition curve with a large enough effect in the polarisation, with a control signal flat; inconclusive = small, poorly fitted or top-dose-only effect, or effect the other way, or a change in a side signal; inactive = no such curve, though single readings can be large or run the other way; the % refers to the polarisation;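 also: polarization taken with two DNA probes labelled with fluorescein and Texas red; potency is read from the fitted curve at half-maximal effect; % of control where 0% means no effect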
Target sequence (P11308 whole entry, looked up, the tested form may be a part): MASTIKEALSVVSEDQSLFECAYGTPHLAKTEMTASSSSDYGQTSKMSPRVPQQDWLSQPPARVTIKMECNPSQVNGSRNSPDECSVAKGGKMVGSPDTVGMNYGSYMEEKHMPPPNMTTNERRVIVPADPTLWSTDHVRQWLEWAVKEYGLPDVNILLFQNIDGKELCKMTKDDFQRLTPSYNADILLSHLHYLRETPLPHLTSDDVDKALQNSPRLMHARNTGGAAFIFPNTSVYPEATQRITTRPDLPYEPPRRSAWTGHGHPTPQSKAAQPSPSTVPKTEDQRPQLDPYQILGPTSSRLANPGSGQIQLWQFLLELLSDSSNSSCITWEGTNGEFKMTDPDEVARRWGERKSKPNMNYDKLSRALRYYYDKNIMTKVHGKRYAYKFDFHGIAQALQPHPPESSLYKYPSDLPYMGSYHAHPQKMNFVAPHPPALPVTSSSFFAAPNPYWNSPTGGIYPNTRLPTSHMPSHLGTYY
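His-tagged ERG Ets domain (1 uM in the protein solution; 300mM KCl, 50mM Tris-HCl, 1mM EDTA, 1mM DTT, pH 7.5) received compound, then a probe mix of 5 nM fluorescein-DNA and 100nM Texas-615-DNA. Fluorescence polarization was read for both dyes.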
D3 ag – qHTS of D3 Dopamine Receptor Agonist: qHTS; max activation, %; D(3) dopamine receptor (Homo sapiens), P35462; actives 0.58% (n = 410,000); D3R DiscoveRx beta-arrestin cells, luminescence, 90 min; in the data active = max activation above about 30%; also: 0% is about no effect
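Agonist mode: compounds and dopamine controls were applied to plated cells for 90 min at 37 degrees C after an overnight attachment at 1500 cells/well. Luminescent read-out followed 30 - 60 minutes at room temperature with DiscoveRx detection reagent.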
Active calls of the source: *; u = inconclusive; x = no result given. Most compounds without a hit are left out; they make up all but 6.1% or so of the library.

SMILES	D3 antag	D1 agonist	D1 PAM	D1 antag	ERG-DNA inh	D3 ag
CCOC(=O)c1cc(CC)sc1N1C(=O)CC(Sc2ccccc2C(=O)O)C1=O (stereo not given)	-25	7	-3	1	18%	-4
CC(=O)Nc1ccc(S(=O)(=O)NCC(=O)OCC(=O)N2CCc3ccccc32)cc1	3	3	-1	7	3%	0
Cc1nc2ccc(C(=O)N3c4ccccc4N=C(c4ccc5c(c4)OCO5)C3C(=O)NCc3ccccc3)cc2[nH]1 (stereo not given)	-16	x	x	x	x	0
Cc1nn(Cc2ccc(Br)cc2)c(C)c1NC(=O)c1nn(C)cc1Cl	-16	7	9	-39*	-7%	-4
CN(C)c1ccc(NC(=O)c2cccc(C(=O)Nc3ccc(N(C)C)cc3)n2)cc1	u	1	-6	-10	29%	5
CC1C/C(=C\c2ccccc2[N+](=O)[O-])c2nc3ccccc3c(C(=O)O)c2C1 (stereo not given)	17	1	-2	11	15%	16
CC(Oc1ccc(Br)cc1)C(=O)Nc1cc(S(=O)(=O)N2CCOCC2)ccc1N1CCCC1 (stereo not given)	-14	0	1	-4	18%	-9
Cc1cccc(C)c1NC(=O)C1CCCN(CCCc2ccccc2)C1 (stereo not given)	-11	12	-6	-1	3%	-4
CCN(CC)CCCNc1ccc2ncn3c4ccc(O)cc4c(=O)c1c23	7	x	x	x	-24%	-10
COc1cccc(CNC(=O)c2cc(C)nc3c2c(C)nn3-c2cccc(F)c2)c1	x	33*	-2	-8	3%	27
Cc1ccc(-c2csc(=S)n2CC(=O)OCC(=O)NCc2ccc(F)cc2)cc1	x	3	3	-15	x	x
CCN(CC)S(=O)(=O)c1ccc(C(=O)Oc2coc(CSc3nc(C)cc(C)n3)cc2=O)cc1	3	21	-9	-19	-14%	1
OCCOCCOc1ccccc1OCCOCCO	-4	2	-19	-86*	-1%	4
COc1cc(/C=N/n2cnnc2)ccc1OCCSc1ccc(C)cc1	-17	3	0	-19	4%	8
CC[C@]12c3[nH]c4cc(-c5ccco5)ccc4c3CCN1C(=O)[C@@H](CC(=O)NCCCOC)C[C@@H]2C(=O)N1CCN(C(=O)C2CC2)CC1	u	x	x	x	2%	16
COc1cc(/C=C2\C(=N)N3N=CSC3=NC2=O)cc(Br)c1OC(=O)c1ccco1	7	4	-1	5	-4%	4
Cc1onc(-c2ccccc2)c1C(=O)N1CCN(C(=O)c2ccco2)CC1	-125*	1	3	-16	x	-1
COc1ccc(OC)c(NC(=O)C2(C)CCN2Cc2ccccc2OC(F)F)c1 (stereo not given)	43	x	x	x	x	92*
O=C(/C=C/c1cccs1)NC(=S)NNC(=O)Cc1cccs1	-80*	5	-6	-6	-1%	4
O=C(Nc1nc2ccccc2n1CCN1CCCC1)C1CCCCC1	-82*	0	-2	-30*	8%	1
Cc1ccccc1NS(=O)(=O)c1ccc2[nH]cc(C(=O)NC(C)c3ccccc3)c(=O)c2c1 (stereo not given)	x	7	-2	-43*	-2%	4
O=C(Nc1cccc(Cl)c1)OCCOc1ccccc1	-1	8	-5	-31*	1%	-2
OCC1(CCOc2ccccc2)CCN(Cc2ccc3cccc(F)c3n2)CC1	-87*	0	0	15	20%	-14
CCSc1ccccc1C(=O)N1CCN(c2nc3ccccc3s2)CC1	x	31*	8	x	-1%	-9
Cc1oc2cc(OCC(=O)O)ccc2c(=O)c1Oc1ccccc1	13	5	-3	1	x	10
SMILES	D3 antag	D1 agonist	D1 PAM	D1 antag	ERG-DNA inh	D3 ag
N#C/C(=C\c1ccc(O)cc1)C(=O)NCc1cccc(Cl)c1	-23	53*	-10	-21	6%	-9
CCOCc1c(C(=O)Nc2ccc3nc(N4CCOCC4)sc3c2)oc2ccccc12	60	0	-8	-32*	0%	1
Cc1n[nH]c(=S)n1/N=C/c1ccccc1OCc1ccc(Cl)cc1Cl	21	0	0	0	-10%	31*
CCC(=O)Nc1ccccc1-c1nnn(CC(=O)N2c3ccccc3CC2C)n1 (stereo not given)	-17	2	-1	15	x	-11
COc1cccc(C(NC(C)=O)c2nc(-c3cc4ccccc4o3)cs2)c1 (stereo not given)	26	x	x	x	x	2
C=CCNC(=O)N1CCc2[nH]c3ccc(F)cc3c2C1	0	0	-2	-12	0%	0
Cc1ccc(-c2noc(CCC(=O)NCCN3CCN(Cc4ccccc4)CC3)n2)cc1	-26	13	-7	-20	5%	-8
Cc1nn(C(C)C(=O)NC2CCCCC2)c(=O)c2c1sc1ccccc12 (stereo not given)	x	9	-4	-34*	0%	-2
COCCNc1c2c(c(C#N)c3nc4ccccc4n13)CCCC2	7	0	-2	6	13%	5
CSc1ncc(Cl)c(C(=O)Nc2c(C(=O)c3ccc(C)cc3)oc3ccccc23)n1	x	-1	-2	-4	1%	5
O=c1cn[nH]c2ccc(Br)cc12	-17	x	x	x	-2%	5
CC1=C(C(N)=O)C(c2cccc(OCc3ccccc3)c2)n2nnnc2N1 (stereo not given)	-18	1	-3	27	-18%	-1
Cc1ccc(C(=O)N2CCN(c3ccccc3O)CC2)cc1S(=O)(=O)N1CCCCC1	0	2	1	-25	-1%	-26
CC(=O)C1=C(S(=O)(=O)c2ccc(C)cc2)CS(=O)(=O)C1	-67*	4	-2	-17	-8%	-7
CCCc1c(O)nc(SCc2ccccc2)[nH]c1=O	6	4	0	32	0%	-1
CCOC(=O)N1CCN(C(=O)c2ccc3c(c2)N(Cc2ccccc2F)C(=O)c2ccccc2S3=O)CC1 (stereo not given)	x	0	-4	-47*	1%	4
Cc1ncc(CN2CCCC(C(=O)Nc3ccc(-c4cccc(F)c4)cc3)C2)cn1 (stereo not given)	0	29	-2	-33*	1%	3
O=C(c1ccc(CN2CCc3ccccc3C2)cc1)N1CCCCC1	-73*	3	-7	11	0%	-20
COc1ccc(S(=O)(=O)NC(C)C(=O)Nc2cccc(C(C)=O)c2)cc1 (stereo not given)	0	1	-3	-43*	3%	0
CCN1C(=O)[C@H]2[C@@H](c3ccccc3)N3C(=O)N(c4cccc(F)c4)C(=O)[C@@]3(CC(C)C)[C@H]2C1=O	-30	0	-4	-4	-10%	-6

Compound activity deposited in PubChem BioAssay by National Center for Advancing Translational Sciences (NCATS).
